In all, about 340,000 compounds went through this assay and about 1,400 (0.41%) were called active. What follows is part of a selection rich in actives, with near analogues and random picks from the rest. A number with no mark means an inactive call.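 Rule for the calls: active = response above a set limit, near 3 SD of response in nonfluorescent compounds (cut at about 42% in these data); inactive = the rest.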
target: Beta-2 adrenergic receptor (Homo sapiens) (UniProt P07550); assay: beta2AR agonists driving receptor internalization, primary screen, cell-based, FAP fluorogen, flow cytometry (AID 504454); settings: Am2.2-beta2AR cells, hits give high values, concentration not given here
Sequence (P07550 whole entry, looked up): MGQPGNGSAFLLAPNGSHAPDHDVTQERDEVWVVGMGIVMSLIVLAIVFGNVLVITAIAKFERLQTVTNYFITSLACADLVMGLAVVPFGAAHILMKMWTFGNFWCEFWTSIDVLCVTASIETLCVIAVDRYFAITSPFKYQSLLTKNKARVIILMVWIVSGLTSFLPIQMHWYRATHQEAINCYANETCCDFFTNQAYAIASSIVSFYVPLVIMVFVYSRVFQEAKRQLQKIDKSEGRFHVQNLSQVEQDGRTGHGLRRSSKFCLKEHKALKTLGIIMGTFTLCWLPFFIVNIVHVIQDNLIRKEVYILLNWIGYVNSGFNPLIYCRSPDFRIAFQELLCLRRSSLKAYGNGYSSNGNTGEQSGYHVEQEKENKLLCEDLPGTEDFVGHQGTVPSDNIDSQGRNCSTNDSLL

Point of comparison: `O=C1C=C(NS(=O)(=O)c2ccccc2)C(=O)c2ccccc21`, response 1.55%. Against it:
- CSc1ccc(S(=O)(=O)N2CCC(C(=O)NCCc3ccccc3)CC2)cc1 — higher, 21.2%
- COc1ccc(CCNC(=O)C2CCN(c3nn4c(=O)cc(C)nc4s3)CC2)cc1OC — higher, 2.26%
- COc1cc(O)c2c(=O)c3c(O)c(O)ccc3oc2c1OC — higher, 27.1%
- COCCNC(=O)C1CCN(S(=O)(=O)c2ccc3c(c2)OCCO3)CC1 — lower, -3.08%
- COC(=O)c1ccc(Sc2ccc(F)cc2)c(N)c1 — lower, -3.98%
- Cc1snc(SCc2c(F)cccc2Cl)c1C#N — lower, -7.91%
- Cc1ccc(C(=O)N/C(=C\c2ccco2)C(=O)N2CCSCC2)cc1C — lower, -0.71%
- O=C(Nc1ccc(C(=O)NCc2ccccc2Cl)cc1)C1=CSCCO1 — lower, -0.39%
- CS(=O)(=O)NCc1ccc(C(=O)NCc2ccccc2)cc1 — lower, -3.96%
- NC(=O)c1ccsc1NC(=O)COC(=O)Cc1n[nH]c(=O)c2ccccc12 — lower, -0.52%
- CCCCN(C(=O)c1ccc(OC(F)(F)F)cc1)c1c(N)n(CCC)c(=O)[nH]c1=O — higher, 7.36%
- COc1cccc(OC)c1C(=O)OCC(=O)/C(C#N)=C(\C)N — higher, 13.3%
- CSCC(=O)N1CCCC(C(=O)c2cc(F)ccc2F)C1 (stereo not given) — lower, -14.2%
- CCc1ccccc1NC(=O)[C@@H]1CCC(=O)N1C1OC(=O)c2c1ccc(OC)c2OC (stereo not given in full) — higher, 11.2%
- C/C(CC1CC(C)(C)OC1=O)=N/Nc1nc(-c2ccccc2)cs1 (stereo not given) — higher, 4.49%
- O=C(NCC1CC1)c1onc(CSc2ccccc2)c1C(=O)NCC1CC1 — lower, -4.02%
- CCn1c(SCC(=O)NC2CC2)nnc1-c1ccccn1 — lower, -5.81%
- COC(=O)C1(C)NC(c2ccc(F)cc2)C2C(=O)N(c3ccccc3)C(=O)C21 (stereo not given) — lower, 1.51%
- Cc1n[nH]c(=O)c2c1nnn2Cc1ccc(F)cc1 — higher, 2.64%
- Cc1cc(C)cc(C(=O)N(CCc2ccccc2)C2=CC3CCC(C2)N3C)c1 (stereo not given) — higher, 11.3%
- CCOC(=O)c1cnc(SCC(=O)Nc2ccccc2C(=O)OC)nc1N — higher, 2.55%
- O=C(O)CCCn1cc(NC(=O)COc2cccc(Cl)c2)cn1 — higher, 15.6%
- COC(CNC(=O)Cn1ncc2ccsc2c1=O)OC — lower, 1.39%
- O=C(COC(=O)CCc1c[nH]c(=O)[nH]1)Nc1ccccc1Cl — lower, -3.16%
- CN(C)S(=O)(=O)Oc1ccccc1C(=O)Nc1ccccc1Cl — higher, 1.66%
- CCc1nc(N2CCN(C(C)=O)CC2)c2c3c(sc2n1)CCCC3 — lower, -8.93%
- COc1cccc(NC(=O)c2ccc3c(SCC(=O)O)c4c(nc3c2)CCCC4)c1 — lower, 1.27%
- CC(C)CCNC(=O)c1ccc2c(Cl)c3c(nc2c1)CCC3 — lower, -1.39%
- CC(C)NC(=O)COCc1cc(-c2ccc3c(c2)OCO3)on1 — lower, -5.4%
- N#CC1(NC(=O)COc2ccc3oc4ccccc4c3c2)CCCCC1 — lower, -4.35%
- Brc1ccccc1CN1CCC(Cc2ccccc2)CC1 — higher, 4.82%
- O=C(c1ccccc1)c1ccc2nc(N3CCCCC3)c3nncn3c2c1 — lower, -11.4%
- COc1ccc(C2c3ccc(O)cc3Oc3ncn(CCCO)c(=N)c32)cc1OC (stereo not given) — lower, -10.4%
- CS(=O)(=O)N1CCN(CC(=O)NC2CCCC2)CC1 — lower, -2.25%
- CCOC(=O)C1CCCN(C(=O)/C=C/c2ccc(OC)cc2)C1 (stereo not given) — lower, 0.35%
- COc1ccc(S(=O)(=O)N2CCCC(C(=O)NCCCn3ccnc3)C2)cc1OC (stereo not given) — higher, 10.8%
- O=C(NCCCn1ccnc1)Nc1ccc(Cl)cc1Cl — lower, -0.95%
- CC1Cc2ccccc2N1C(=O)Cn1cnc2ccccc2c1=O (stereo not given) — higher, 6.28%
- Cc1ccn2cc(-c3nonc3C)cc2c1 — higher, 15.2%
- CC(C)OC(=O)CN1C(=O)C(=O)c2ccccc21 — higher, 7.48%
- O=C(CN1C(=O)C2C3C=CC(C3)C2C1=O)NCC1COc2ccccc2O1 (stereo not given) — lower, 1.48%
- c1ccc(CSc2ncnc3c2sc2nc(N4CCOCC4)c4c(c23)CCCC4)cc1 — higher, 10.1%
- C#CCOCCOCCOCCNc1nc(N2CCN(C(=O)[C@H](CCCN=C(N)N)n3cc(C(N)[C@@H](C)CC)nn3)CC2)nc(N2CCN(C(=O)[C@H](CO)n3cc([C@@H](N)C(C)C)nn3)CC2)n1 (stereo not given in full) — lower, -10.2%
- C#CCOCCOCCOCCNc1nc(N2CCN(C(=O)[C@H](CCCCN)n3cc(CCC(=O)O)nn3)CC2)nc(N2CCN(C(=O)[C@H](CCCCN)n3cc(CC(C)O)nn3)CC2)n1 (stereo not given in full) — lower, 0.88%
- C#CCOCCOCCOCCNc1nc(N2CCN(C(=O)[C@H](CCC(=O)O)n3cc(CN)nn3)CC2)nc(N2CCN(C(=O)[C@H](CCC(=O)O)n3cc(CN)nn3)CC2)n1 — lower, -3.45%
- C#CCOCCOCCOCCNc1nc(N2CCN(C(=O)C([C@@H](C)O)n3cc([C@@H](N)CCCCN)nn3)CC2)nc(N2CCN(C(=O)[C@H](CCCCN)n3cc(CN)nn3)CC2)n1 (stereo not given in full) — higher, 1.85%
- C#CCOCCOCCOCCNc1nc(N2CCN(C(=O)Cn3cc(CCO)nn3)CC2)nc(N2CCN(C(=O)Cn3cc(CCCN=C(N)N)nn3)CC2)n1 — higher, 6.34%
- C#CCOCCOCCOCCNc1nc(N2CCN(C(=O)Cn3cc(CCO)nn3)CC2)nc(N2CCN(C(=O)[C@H](CCCCN)n3cc(CCCC)nn3)CC2)n1 — lower, 0.16%
- Cc1ccccc1NC(=O)C(C)OC(=O)CCC(=O)N(CC(C)C)c1c(N)n(CC(C)C)c(=O)[nH]c1=O (stereo not given) — lower, -6.93%
- CC(Cc1cccs1)NC(=O)c1cccc(Cl)c1 (stereo not given) — higher, 5.14%
- NC(=O)C1CCN(C(=O)/C(=C/c2ccco2)NC(=O)c2ccccc2)CC1 — higher, 1.8%
- CN(CCCNC(=O)CN1C(=O)CC(C)(C)S(=O)(=O)c2ccccc21)C1CCCCC1 — lower, -2.22%
- CC(NC(=O)c1ccccc1C(=O)O)c1ccc(-n2ccnc2)cc1 (stereo not given) — lower, -8.08%
- CCCOCC(O)CC(CC)C(=O)NNC(=S)Nc1ccccc1 (stereo not given) — higher, 2.14%
- O=C(O)CCn1c(O)c(C=C2N=c3ccccc3=N2)sc1=S — lower, -0.19%
- COC(=O)c1ccccc1NC(=O)C1CCN(S(=O)(=O)c2cc(OC)ccc2OC)CC1 — higher, 4.15%
- Nc1cc(N2CCCCCC2)c2nonc2c1[N+](=O)[O-] — higher, 7.26%
- Cc1nnc(SCC(=O)N2c3ccccc3C(C)(c3ccc(Cl)cc3)CC2(C)C)s1 (stereo not given) — higher, 5.93%
- CSCCNC(=O)c1ccc2nc(Cc3ccccc3F)oc2c1 — lower, 1.28%
- COC(=O)c1c(NC(=O)C2CC(C)=C(C)CC2C(=O)O)sc2c1CCCCC2 (stereo not given) — higher, 4.27%
- CC1=C(C)CC(C(=O)NNC(=O)c2ccccc2O)C(C(=O)O)C1 (stereo not given) — lower, -13%
- C=CCNC(=O)C1CC=CCC1C(=O)O (stereo not given) — lower, -0.29%
- CCCCNc1c(-c2ccc(OC)c(Sc3ccc(OC)cc3)c2)nc2ccc(Cl)cn12 — higher, 23%
- CCCCCCSc1ccc(-c2nc3ccc(Cl)cn3c2NCc2ccccc2)cc1 — lower, -5.85%
- COc1ccc(C2=Nn3c(nnc3-c3ccccc3OC)SC2)cc1OC1CCCC1 — higher, 29.8%
- CC(NC(=O)c1ccccc1)C(=O)Nc1ccccc1 (stereo not given) — lower, -0.42%

`CSc1ccc(CCNC(=O)C2CCN(c3nnc(-n4cccc4)s3)CC2)cc1` was tested, and the response was 77.9% (active).
With `CSc1ccc(CNC(=O)c2ccc(NC(=O)C3=CSCCO3)cc2)cc1` the response was 98.2% (active).
`CC1(C)C=Cc2c(ccc3c2OC[C@@H](c2ccc(O)cc2O)C3)O1` was tested, and the response was 45% (active).
In the case of `COc1ccc2c(c1OC)C(=O)OC2Nc1nc(-c2ccccc2)cs1` (stereo not given), the response is reported as 43.4% (active).
`CCCN(CCc1ccccc1)C1CCc2c(O)cccc2C1` (stereo not given) was tested, and the response was 56.8% (active).
For `O=C(Nc1ccccc1Cl)/C(Cl)=C(\Cl)S(=O)c1ccccc1` (stereo not given), the response was 56.9% (active).
For `CC(=O)c1ccc(NC(=O)c2ccc3c(Cl)c4c(nc3c2)CCCC4)cc1`, the response was 60.5% (active).
In the case of `c1ccc(CC2CCN(c3nc4ccccc4n4cnnc34)CC2)cc1`, the response is reported as 68% (active).
`CSc1nc(-c2ccccc2)nc(C(Cl)Cl)n1` was tested, and the response was 81.7% (active).
In the case of `CCN1CCC(O)(/C=C/c2ccc(C)cc2)C(C(=O)/C=C/c2ccc(C)cc2)C1` (stereo not given), the response is reported as 52.9% (active).
`O=C(NCCCn1ccnc1)C1CCCN(S(=O)(=O)c2cc(Cl)ccc2Cl)C1` (stereo not given) was tested, and the response was 105% (active).
`O=C1C(=O)N(CC2COc3ccccc3O2)c2ccccc21` (stereo not given) was tested, and the response was 45.6% (active).
`C#CCOCCOCCOCCNc1nc(N2CCN(C(=O)CCCCCCCCCCNC(=O)Cn3cc(CCCCCN)nn3)CC2)nc(N2CCN(C(=O)CCCCCCCCCCNC(=O)[C@H](CO)n3cc(CCCSC)nn3)CC2)n1` was tested, and the response was 64.5% (active).
`C#CCOCCOCCOCCNc1nc(N2CCN(C(=O)CCCCCCCCCCNC(=O)[C@H](CCCCN)n3cc(C)nn3)CC2)nc(N2CCN(C(=O)CCCCCCCCCCNC(=O)[C@H](CO)n3cc(CCCSC)nn3)CC2)n1` was tested, and the response was 77% (active).
`C#CCOCCOCCOCCNc1nc(N2CCN(C(=O)CCCCCCCCCCNC(=O)[C@H]([C@@H](C)CC)n3cc(CCCCN=C(N)N)nn3)CC2)nc(N2CCN(C(=O)CCCCCCCCCCNC(=O)[C@H](CO)n3cc(CCCSC)nn3)CC2)n1` was tested, and the response was 96.3% (active).
With `CC1=C(C)CC(C(=O)NNC(=O)c2csc3c2CCC(C(C)(C)C)C3)C(C(=O)O)C1` (stereo not given) the response was 61% (active).
`CCCCNc1c(-c2cccc(Sc3ccc(OC)cc3)c2)nc2ccccn12` was tested, and the response was 45% (active).
For `O=C(NC1=CC(=O)c2ccccc2C1=O)c1ccccc1`, the response was 84% (active).

Source: PubChem BioAssay AID504454 (NMMLSC, 2011)
